Assay outcomes (PubChem)
HepG2 tox = kills HepG2 cells in TGF-b inhibitor counter-screen; HepG2 CAGA-GFP viability, ATP luminescence, 18 h; Potency, µM (highest dose often 46.1 µM), usual class: cytotoxic; 410,000 tested, 0.76% active
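CellTiter-Glo luminescence gave cytotoxicity after 18 hours at 37 degrees C. The cells were HepG2 CAGA-GFP in 1% FBS DMEM, stimulated with 500 pg/mL TGF-beta after compound addition. %Activity was normalised to no-cell wells (complete cell-killing) and DMSO (no toxicity), and curves were fitted and classified.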
ATXN2 expr inh = inhibitors of ATXN2 expression; HEK-293 ATXN2-luciferase reporter, luminescence, 24 h; Potency, µM (series often up to 57 µM), actives largely listed as inhibitors; 360,000 tested, 0.72% active; AID 1745845; note: nearly all actives have a fitted effect of over 55% in size
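qHTS (up to 57 uM final) was run with 24 h compound exposure of reporter cells at 37 °C. Each well was multiplexed: SteadyGlo luminescence measured ATXN2-luciferase expression after a fluorogenic Gly-Phe-AFC viability readout (25 uM final).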
HT1080 IDH1KD tx = kills HT-1080 cells with IDH1 knockdown; HT-1080 IDH1 knockdown viability, ATP luminescence, 48 h; Potency, µM (titrated, usually from 46.1 µM), most hits filed as cytotoxic; 360,000 tested, 2% active
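CellTiter-Glo luminescence after 48 h compound exposure at 37 degrees C of IDH1-knockdown HT-1080 cells in 5% FBS RPMI. %Activity scaled between DMSO wells and cell-free media wells, with curves fitted and assigned curve classes.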
TGFb inhibitor = blocks TGF-b signaling; HepG2 CAGA-GFP TGF-b/SMAD3 reporter, GFP fluorescence, 18 h; TGF-beta stimulated, 500 pg/mL final; 410,000 tested, 1.2% active; Potency, µM (doses to about 46.1 µM), most hits filed as inhibitors; note: nearly all actives have a fitted effect of over 65% in size
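HEPG2 CAGA-GFP reporter cells (1000/well, DMEM with 1% FBS) received compounds, then recombinant TGF-beta at 500 pg/mL final for 18 hours at 37 degrees C. Per-cell GFP summed per well was normalised to unstimulated and stimulated DMSO controls before curve fitting.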
HT1080-NT tox = kills 2HG-producing HT-1080-NT fibrosarcoma cells; HT-1080-NT fibrosarcoma viability, CellTiter-Glo ATP luminescence, 48 h; Potency, µM (highest dose often 46.1 µM), most hits filed as cytotoxic; 360,000 tested, 1.6% active; AID 686970;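 note: NT is the 2HG producing partner of a matched IDH1 knockdown line; nearly all actives have a fitted effect of over 55% in size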
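Read-out is CellTiter-Glo luminescence after 10 minutes at room temperature, following 48 hours' compound treatment of HT-1080-NT cells (750 cells/well, RPMI, 5% FBS, 37 degrees C).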
ATXN viability = viability counter-screen for ATXN expression inhibitors; S2 cells (HEK-293 line with an ATXN2-luciferase reporter) viability, CellTiter-Fluor protease fluorescence, 24 h; Potency, µM (series often up to 56.7 µM), usual class: cytotoxic; 400,000 tested, 0.49% active; note: nearly all actives have a fitted effect of over 40% in size
Each line names hits and unclear results; the compound was inactive in the other large screens; ! = not confirmed by another sample. Only some compounds are listed: those with a hit (about 3.8% of all), similar ones and a draw of the others. Calls come from the whole dose curve; as a rule, active = well fitted curve in the direction sought with a large enough effect; inconclusive = small, poorly fitted or top-dose-only effect, or another doubt; inactive = no such curve, though single readings can be large; an effect the other way counts as inactive or inconclusive.

CC(=O)Nc1ccn(C2OC(C(COC(C)=O)NC(=O)C(CCCCNC(=O)OCc3ccccc3)NC(=O)OC(C)(C)C)C(OC(C)=O)C2OC(C)=O)c(=O)n1 (stereo not drawn)	none (no result: ATXN2 expr inh, HT1080 IDH1KD tx, HT1080-NT tox, ATXN viability)
CCOc1cc(/C=N/Nc2nc(C)cc(=O)[nH]2)ccc1O	none
COc1cccc(CNC(=O)c2c(OC)cc(=O)n3c2CCN(C(=O)c2ccc(C)cc2C)CC3)c1	none (no result: HepG2 tox, ATXN2 expr inh, HT1080 IDH1KD tx, TGFb inhibitor, HT1080-NT tox)
O=c1[nH]c(/C=C/c2cccc3ccccc23)nc2ccccc12	none (no result: ATXN viability)
COc1ccc(C(=O)NCC(c2ccc3c(c2)OCO3)N2CCN(c3ccccc3F)CC2)cc1 (stereo not drawn)	ATXN2 expr inh inconclusive, TGFb inhibitor inconclusive, ATXN viability inconclusive (no result: HT1080 IDH1KD tx, HT1080-NT tox)
COc1cc(/C=C/c2cc(C(F)(F)F)[nH]c(=O)n2)cc(OC)c1OC	ATXN2 expr inh inconclusive, HT1080 IDH1KD tx 29µM, TGFb inhibitor inconclusive, HT1080-NT tox inconclusive, ATXN viability inconclusive
Cc1sc2ccccc2[n+]1CCC[n+]1c(C)sc2ccccc21	TGFb inhibitor 11µM (no result: ATXN2 expr inh, HT1080 IDH1KD tx, HT1080-NT tox, ATXN viability)
COc1ccc(NC(=O)Cn2nnc(C(=O)NCc3ccc4c(c3)OCO4)c2N)cc1	none
COc1ccc(CCNc2c(C)c(C)nc3ncnn23)cc1	HT1080 IDH1KD tx 7.08µM, HT1080-NT tox 10µM
Cc1cccc(/C=C\c2nc3ccccc3c(=O)[nH]2)c1	HT1080 IDH1KD tx 5.8µM, HT1080-NT tox inconclusive
O=c1oc2ccccc2cc1-c1cn2cccnc2n1	none (no result: ATXN2 expr inh, ATXN viability)
Cn1ccnc1C(O)c1cc(C(C)(C)C)c(O)c(C(C)(C)C)c1 (stereo not drawn)	TGFb inhibitor 16µM, HT1080-NT tox 16µM
O/N=C(/C[n+]1ccsc1)c1ccc(I)cc1	none (no result: ATXN2 expr inh, HT1080 IDH1KD tx, HT1080-NT tox, ATXN viability)
Cc1sc2ncnc(Sc3nnnn3-c3ccccc3)c2c1C	HepG2 tox 10µM!, ATXN2 expr inh 16µM, HT1080 IDH1KD tx 7.1µM, TGFb inhibitor 13µM!, HT1080-NT tox 10µM, ATXN viability 32µM
CCOC(=O)c1c(C)[nH]c(C)c1S(=O)(=O)N(C)CC(=O)N1CCN(c2cccc(Cl)c2)CC1	TGFb inhibitor inconclusive (no result: HT1080 IDH1KD tx, HT1080-NT tox)
Cc1cccc2c1-c1sc(C(=O)NCCCN3CCN(c4ccccc4F)CC3)cc1CO2	none (no result: HT1080 IDH1KD tx, HT1080-NT tox)
CC1CCN(S(=O)(=O)c2ccc(NC(=O)Cn3nnc(-c4ccccc4F)n3)cc2)CC1	HT1080 IDH1KD tx inconclusive, TGFb inhibitor inconclusive, HT1080-NT tox 20µM
Cc1cc(C)cc(NS(=O)(=O)c2ccc(-c3cc(C)no3)cc2)c1	TGFb inhibitor 13µM (no result: ATXN2 expr inh, HT1080 IDH1KD tx, HT1080-NT tox, ATXN viability)
Nc1ccc(O)c2c1C(=O)c1ccccc1C2=O	HT1080-NT tox inconclusive, ATXN viability 20µM
Cc1cc(NC(=O)C2CCN(S(=O)(=O)c3cccc4nsnc34)CC2)ccc1Br	TGFb inhibitor inconclusive (no result: HT1080 IDH1KD tx, HT1080-NT tox)
c1coc(-c2nc3cc4ccccc4cc3nc2-c2ccco2)c1	TGFb inhibitor inconclusive (no result: ATXN2 expr inh, HT1080 IDH1KD tx, HT1080-NT tox, ATXN viability)
O=C1/C(=C\c2ccccc2)CCc2c1[nH]c1ccccc21	HT1080 IDH1KD tx 11.6µM, HT1080-NT tox 7.31µM
Cc1ccccc1OCC(=O)Nc1sc2c(c1C#N)CC(C)(C)NC2(C)C	HT1080 IDH1KD tx inconclusive, HT1080-NT tox 23.1µM
CC1(C)Cc2c(sc(NC(=O)COc3ccc(Cl)cc3)c2C#N)C(C)(C)N1	HT1080 IDH1KD tx inconclusive, HT1080-NT tox inconclusive
Cc1nc(N2CCCC2)c2c(C(=O)Nc3ccc(C)c(Cl)c3)c(C)oc2n1	none (no result: ATXN2 expr inh, HT1080 IDH1KD tx, HT1080-NT tox, ATXN viability)
CCc1ccc(NC(=O)CSc2nc3ccccc3c(=O)n2CCCN2CCC(C)CC2)cc1	HT1080 IDH1KD tx 21µM, HT1080-NT tox inconclusive
S=C(Nc1ccc(Cl)cc1)c1nc2ccccc2s1	HT1080-NT tox inconclusive
Cc1cc(Nc2cccc(Cl)c2)nc2ccc(NC(=O)Cc3cccc(C(F)(F)F)c3)cc12	ATXN2 expr inh inconclusive, TGFb inhibitor inconclusive (no result: HT1080 IDH1KD tx, HT1080-NT tox)
COc1ccc(NC(=O)CC2C(=O)N(c3ccc(C)cc3)C(=O)N2C2CCCC2)cc1 (stereo not drawn)	none (no result: ATXN2 expr inh, HT1080 IDH1KD tx, HT1080-NT tox, ATXN viability)
